# Where two headings read alike, the source gives them in different places.
# Columns and labels:
# IKK-alpha = test system: T1, IKK-alpha; details: concentration: 1 μM, replicates: in singlicate; n = 1
# T1 construct: gene CHUK
# IKK-beta = test system: T2, IKK-beta; details: concentration: 1 μM, replicates: in singlicate; n = 1
# T2 construct: gene IKBKB
# IKK-epsilon = test system: T3, IKK-epsilon; details: concentration: 1 μM, replicates: in singlicate; n = 1
# T3 construct: gene IKBKE
# INSRR = details: concentration: 1 μM, replicates: in singlicate; n = 1
# INSR = details: concentration: 1 μM, replicates: in singlicate; n = 1
# IRAK1 = details: concentration: 1 μM, replicates: in singlicate; n = 1
# IRAK3 = details: concentration: 1 μM, replicates: in singlicate; n = 1
# IRAK4 = details: concentration: 1 μM, replicates: in singlicate; n = 1
# ITK = details: concentration: 1 μM, replicates: in singlicate; n = 1
# [1] = test system: JAK1(JH1domain-catalytic); details: concentration: 1 μM, replicates: in singlicate; n = 1
# [2] = test system: JAK1(JH2domain-pseudokinase); details: concentration: 1 μM, replicates: in singlicate; n = 1
# [3] = test system: JAK2(JH1domain-catalytic); details: concentration: 1 μM, replicates: in singlicate; n = 1
# [4] = test system: JAK3(JH1domain-catalytic); details: concentration: 1 μM, replicates: in singlicate; n = 1
# JNK1 = test system: T4, JNK1; details: concentration: 1 μM, replicates: in singlicate; n = 1
# T4 construct: gene MAPK8
# JNK2 = test system: T5, JNK2; details: concentration: 1 μM, replicates: in singlicate; n = 1
# T5 construct: gene MAPK9
# JNK3 = test system: T6, JNK3; details: concentration: 1 μM, replicates: in singlicate; n = 1
# T6 construct: gene MAPK10
# KIT-autoinhibited = details: concentration: 1 μM, replicates: in singlicate; n = 1
# KIT = details: concentration: 1 μM, replicates: in singlicate; n = 1
# LATS1 = details: n = 1
# LATS2 = details: concentration: 1 μM, replicates: in singlicate; n = 1
# [5] = concentration: 1 μM, replicates: in singlicate
# 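Further: KINOMEscan kinase panel screen.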
structure (smiles),measurement,setting,value
O=C(Nc1cccc(-c2nn3ccccc3c2-c2ccnc(Nc3cccc(F)c3)n2)c1)c1c(F)ccc(F)c1Cl [GSK357952],%Inh,IKK-alpha,0%
same,%Inh,IKK-beta,0%
same,%Inh,IKK-epsilon,65%
same,%Inh,INSRR,19%
same,%Inh,INSR,8%
same,%Inh,IRAK1,83%
same,%Inh,IRAK3,0%
same,%Inh,IRAK4,84%
same,%Inh,ITK,12%
same,%Inh,[1],0%
same,%Inh,[2],0%
same,%Inh,[3],25%
same,%Inh,[4],0%
same,%Inh,JNK1,11%
same,%Inh,JNK2,23%
same,%Inh,JNK3,19%
same,%Inh,KIT-autoinhibited,0%
same,%Inh,KIT,98.2%
same,%Inh,LATS1; [5],0%
same,%Inh,LATS2,49%
Cc1cccc(Nc2nc(N[C@H]3CCNC3)ncc2C(N)=O)c1.Cl [GSK2197149],%Inh,IKK-alpha,35%
same,%Inh,IKK-beta,12%
same,%Inh,IKK-epsilon,13%
same,%Inh,INSRR,0%
same,%Inh,INSR,16%
same,%Inh,IRAK1,21%
same,%Inh,IRAK3,1%
same,%Inh,IRAK4,76%
same,%Inh,ITK,21%
same,%Inh,[1],0%
same,%Inh,[2],88%
same,%Inh,[3],58%
same,%Inh,[4],3%
same,%Inh,JNK1,67%
same,%Inh,JNK2,29%
same,%Inh,JNK3,34%
same,%Inh,KIT-autoinhibited,0%
same,%Inh,KIT,94.9%
same,%Inh,LATS1; [5],0%
same,%Inh,LATS2,0%
Cl.NC(=O)c1cccc(Nc2nccc(Nc3ccc(Oc4c(Cl)cccc4Cl)c(Cl)c3)n2)c1 [GW659009],%Inh,IKK-alpha,0%
same,%Inh,IKK-beta,0%
same,%Inh,IKK-epsilon,0%
same,%Inh,INSRR,0%
same,%Inh,INSR,0%
same,%Inh,IRAK1,0%
same,%Inh,IRAK3,90%
same,%Inh,IRAK4,0%
same,%Inh,ITK,98.7%
same,%Inh,[1],9%
same,%Inh,[2],0%
same,%Inh,[3],72%
same,%Inh,[4],0%
same,%Inh,JNK1,26%
same,%Inh,JNK2,5%
same,%Inh,JNK3,1%
same,%Inh,KIT-autoinhibited,0%
same,%Inh,KIT,17%
same,%Inh,LATS1; [5],0%
same,%Inh,LATS2,0%
Cl.Cl.NCC(C(=O)Nc1cc(Br)c(-c2ccnc3[nH]ccc23)s1)c1ccccc1 (centres unmarked) [GSK1269851],%Inh,IKK-alpha,44%
same,%Inh,IKK-beta,34%
same,%Inh,IKK-epsilon,0%
same,%Inh,INSRR,0%
same,%Inh,INSR,0%
same,%Inh,IRAK1,81%
same,%Inh,IRAK3,34%
same,%Inh,IRAK4,26%
same,%Inh,ITK,12%
same,%Inh,[1],2%
same,%Inh,[2],0%
same,%Inh,[3],78%
same,%Inh,[4],100%
same,%Inh,JNK1,15%
same,%Inh,JNK2,7%
same,%Inh,JNK3,0%
same,%Inh,KIT-autoinhibited,2%
same,%Inh,KIT,12%
same,%Inh,LATS1; [5],62%
same,%Inh,LATS2,80%
Cc1ccc(C(=O)N2CC[C@@H](O)C2)cc1-n1c(C)cc(OCc2ccc(F)cc2F)c(Br)c1=O,%Inh,IKK-alpha,0%
same,%Inh,IKK-beta,0%
same,%Inh,IKK-epsilon,0%
same,%Inh,INSRR,0%
same,%Inh,INSR,0%
same,%Inh,IRAK1,0%
same,%Inh,IRAK3,0%
same,%Inh,IRAK4,0%
same,%Inh,ITK,0%
same,%Inh,[1],0%
same,%Inh,[2],48%
same,%Inh,[3],0%
same,%Inh,[4],1%
same,%Inh,JNK1,14%
same,%Inh,JNK2,0%
same,%Inh,JNK3,0%
same,%Inh,KIT-autoinhibited,0%
same,%Inh,KIT,87%
same,%Inh,LATS1; [5],0%
same,%Inh,LATS2,0%
Cc1ccc(S(=O)(=O)Nc2ccc(Nc3nccc(Nc4cccc5[nH]ncc45)n3)cc2)cc1 [GSK581271],%Inh,IKK-alpha,10%
same,%Inh,IKK-beta,3%
same,%Inh,IKK-epsilon,0%
same,%Inh,INSRR,0%
same,%Inh,INSR,0%
same,%Inh,IRAK1,29%
same,%Inh,IRAK3,62%
same,%Inh,IRAK4,43%
same,%Inh,ITK,29%
same,%Inh,[1],44%
same,%Inh,[2],16%
same,%Inh,[3],68%
same,%Inh,[4],3%
same,%Inh,JNK1,44%
same,%Inh,JNK2,27%
same,%Inh,JNK3,29%
same,%Inh,KIT-autoinhibited,0%
same,%Inh,KIT,85%
same,%Inh,LATS1; [5],0%
same,%Inh,LATS2,0%
CCCCc1nn2ncccc2c1-c1ccnc(Nc2ccc(N3CCN(C)CC3)cc2)n1 [GW684941],%Inh,IKK-alpha,41%
same,%Inh,IKK-beta,23%
same,%Inh,IKK-epsilon,16%
same,%Inh,INSRR,21%
same,%Inh,INSR,36%
same,%Inh,IRAK1,94.9%
same,%Inh,IRAK3,79%
same,%Inh,IRAK4,43%
same,%Inh,ITK,5%
same,%Inh,[1],0%
same,%Inh,[2],4%
same,%Inh,[3],87%
same,%Inh,[4],27%
same,%Inh,JNK1,95.1%
same,%Inh,JNK2,98.9%
same,%Inh,JNK3,97.6%
same,%Inh,KIT-autoinhibited,97%
same,%Inh,KIT,100%
same,%Inh,LATS1; [5],0%
same,%Inh,LATS2,0%
CSc1cccc2c(-c3ccncn3)c(-c3ccc(F)cc3)nn12 [GW514786],%Inh,IKK-alpha,0%
same,%Inh,IKK-beta,0%
same,%Inh,IKK-epsilon,5%
same,%Inh,INSRR,3%
same,%Inh,INSR,10%
same,%Inh,IRAK1,10%
same,%Inh,IRAK3,24%
same,%Inh,IRAK4,0%
same,%Inh,ITK,10%
same,%Inh,[1],1%
same,%Inh,[2],9%
same,%Inh,[3],9%
same,%Inh,[4],0%
same,%Inh,JNK1,24%
same,%Inh,JNK2,71%
same,%Inh,JNK3,75%
same,%Inh,KIT-autoinhibited,0%
same,%Inh,KIT,0%
same,%Inh,LATS1; [5],0%
same,%Inh,LATS2,16%
COc1cc(Nc2nccc(N3CCC(NC(=O)Nc4cccc(C(C)=O)c4)C3)n2)cc(OC)c1OC (centres unmarked) [GSK1379753],%Inh,IKK-alpha,0%
same,%Inh,IKK-beta,10%
same,%Inh,IKK-epsilon,20%
same,%Inh,INSRR,0%
same,%Inh,INSR,1%
same,%Inh,IRAK1,77%
same,%Inh,IRAK3,86%
same,%Inh,IRAK4,40%
same,%Inh,ITK,34%
same,%Inh,[1],0%
same,%Inh,[2],11%
same,%Inh,[3],91.4%
same,%Inh,[4],0%
same,%Inh,JNK1,41%
same,%Inh,JNK2,29%
same,%Inh,JNK3,49%
same,%Inh,KIT-autoinhibited,0%
same,%Inh,KIT,86%
same,%Inh,LATS1; [5],0%
same,%Inh,LATS2,0%
CCn1c(-c2nonc2N)nc2c(C#CC(C)(C)O)ncc(OCCCCN)c21.O=C(O)C(F)(F)F.O=C(O)C(F)(F)F [GSK507274],%Inh,IKK-alpha,24%
same,%Inh,IKK-beta,43%
same,%Inh,IKK-epsilon,33%
same,%Inh,INSRR,0%
same,%Inh,INSR,0%
same,%Inh,IRAK1,26%
same,%Inh,IRAK3,0%
same,%Inh,IRAK4,20%
same,%Inh,ITK,15%
same,%Inh,[1],21%
same,%Inh,[2],0%
same,%Inh,[3],60%
same,%Inh,[4],0%
same,%Inh,JNK1,25%
same,%Inh,JNK2,10%
same,%Inh,JNK3,11%
same,%Inh,KIT-autoinhibited,0%
same,%Inh,KIT,17%
same,%Inh,LATS1; 1 µM,0%
same,%Inh,LATS2,89%

# Reference: publication PMC5540273 (PLoS ONE, 2017)
